The source of these data is the supplement of paper PMC8253809.

Each structure is given as a SMILES string. Several values for one entry are separate records, joined by “and”; a condition that tells them apart may be missing. Identical values can stand only once.

One assay has as its system DIPGX29 (H3.3 K27M diffuse intrinsic pontine glioma line). The experiment in a line: growth inhibition (% activity, log2 RLU normalised to DMSO / staurosporine); higher = more growth inhibition. To be noted: 33 µM. A digest of the protocol: (§1)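 In triplicate, pHGG cell lines and H9-derived neural stem cells were treated for 7 days at 37 °C, 5% CO2 with approved drugs at a single final concentration of about 33 μM, added by pin tool. CellTiter-Glo luminescence, after log2 transformation, was normalised on each plate to % activity between solvent and positive control wells. Growth inhibition is reported as the median across replicates.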
As for `C#C[C@]1(O)C=C[C@H]2[C@@H]3CCC4=CC(=O)CC[C@@H]4[C@H]3CC[C@@]21CC`, the growth inhibition stood at 1.62%.

Turning to `NCC(O)c1ccc(O)cc1` (stereo not drawn), the growth inhibition was -0.0577%.

Take `COc1ccc(OC)c(C(O)C(C)N)c1` (stereo not drawn): the growth inhibition amounted to 0.864%.

As to `CC(C)c1c(CN(C)C(C)Cc2ccccc2)n(C)n(-c2ccccc2)c1=O` (stereo not drawn), the growth inhibition was 2.25%.

As for `Cc1cccc(C)c1NC1=NCCCS1`, the growth inhibition is -3.36%.

In the case of `CN(C)C1C(=O)C(C(N)=O)=C(O)C2(O)C(=O)C3=C(O)c4c(O)cccc4C(C)(O)C3CC12` (stereo not drawn), the growth inhibition was -1.53%.

As for `Nc1nc(N)nc(NC2CC2)n1`, the growth inhibition turned out to be 0.786%.

Turning to `C=CC[C@]1(O)CC[C@H]2[C@@H]3CCC4=CC(=O)CCC4=C3C=C[C@@]21C`, the growth inhibition came out at 1.35%.

As to `COc1ccc(C(=O)N2CCCC2=O)cc1`, the growth inhibition is 0.75%.

Consider `N[C@@H]1C[C@H]1c1ccccc1.N[C@H]1C[C@@H]1c1ccccc1`, for which the growth inhibition is 1.4%.

As for `Cn1c(CCCC(=O)O)nc2cc(N(CCCl)CCCl)ccc21`, the growth inhibition worked out at 3.01%.

`C[C@]12CC[C@H](O)CC1=CC[C@@H]1[C@@H]2CC[C@]2(C)C(=O)CC[C@@H]12`: the growth inhibition turned out to be 2.61%.

As to `C[C@@H]1O[C@@H](O[C@H]2C[C@@H](O)[C@]3(CO)[C@H]4[C@H](O)C[C@]5(C)[C@@H](C6=CC(=O)OC6)CC[C@]5(O)[C@@H]4CC[C@]3(O)C2)[C@H](O)[C@H](O)[C@H]1O`, the growth inhibition came to 41.5%.

In the case of `CCC1=C[C@H]2CN3CCc4c([nH]c5ccccc45)[C@](C(=O)OC)(C2)[C@H]13`, the growth inhibition was -4.07%.

Take `C[C@]12CC[C@H]3[C@@H](CC[C@@]45O[C@@H]4C(O)=C(C#N)C[C@]35C)[C@@H]1CC[C@@H]2O`: the growth inhibition was 0.975%.

As for `CCCCCCCCCCCCCCCC[n+]1ccccc1`, the growth inhibition is 59.1%.

Take `CC(NC(C)(C)C)C(=O)c1cccc(Cl)c1` (stereo not drawn): the growth inhibition is -0.525%.

On to `C=CCN.ClCC1CO1` (stereo not drawn), for which the growth inhibition was determined as 0.23%.

For the molecule `CC(O)(CS(=O)(=O)c1ccc(F)cc1)C(=O)Nc1ccc(C#N)c(C(F)(F)F)c1` (stereo not drawn), the growth inhibition is 0.345%.

On to `C[C@]12CCC(=O)C=C1C=C[C@@H]1[C@@H]2CC[C@@]2(C)[C@H]1CC[C@@]2(O)CCC(=O)O`, for which the growth inhibition is 0.155%.

Consider `Cc1c(N)nc(C(CC(N)=O)NCC(N)C(N)=O)nc1C(=O)NC(C(=O)NC(C)C(O)C(C)C(=O)NC(C(=O)NCCc1nc(-c2nc(C(=O)NCCC[S+](C)C)cs2)cs1)C(C)O)C(O[C@@H]1O[C@@H](CO)[C@@H](O)[C@H](O)[C@@H]1O[C@H]1O[C@H](CO)[C@@H](O)[C@H](OC(N)=O)[C@@H]1O)c1cnc[nH]1` (stereo partly drawn), for which the growth inhibition worked out at 3.71%.

As to `CC(=O)OC1CN2CCC1CC2` (stereo not drawn), the growth inhibition was -0.533%.

`COc1cc2c(cc1OC)[C@@]13CCN4CC5=CCO[C@H]6CC(=O)N2[C@H]1[C@H]6[C@H]5C[C@H]43`: the growth inhibition was -3.31%.

As to `C/C=C(\C)C(=O)N[C@@H](c1ccccc1)[C@@H](O)C(=O)O[C@H]1C[C@@]2(O)[C@@H](OC(=O)c3ccccc3)[C@@H]3[C@]4(OC(C)=O)CO[C@@H]4C[C@H](O)[C@@]3(C)C(=O)[C@H](OC(C)=O)C(=C1C)C2(C)C`, the growth inhibition amounted to 11.3%.

`CN1[C@@H]2C[C@@H](OC(=O)[C@H](CO)c3ccccc3)C[C@H]1[C@@H]1O[C@@H]12`: the growth inhibition was -4.79%.

`CC(C)NCC(O)c1ccccc1Cl` (stereo not drawn): the growth inhibition is 0.364%.

On to `CC[C@@]1(O)C(=O)OCc2c1cc1n(c2=O)Cc2cc3ccccc3nc2-1`, for which the growth inhibition worked out at 11.8%.

`CN(C)C(=O)Oc1ccc[n+](C)c1`: the growth inhibition is 0.471%.

As to `CCN(C)C(=O)Oc1cccc([C@H](C)N(C)C)c1`, the growth inhibition was -0.955%.

As to `C#C[C@]1(O)CC[C@H]2[C@@H]3CCC4=CC(=O)CC[C@]4(C)[C@H]3CC[C@@]21C`, the growth inhibition worked out at 0.66%.

In the case of `OC(c1ccccc1)(c1ccccc1)C1CCNCC1`, the growth inhibition is 0.581%.

Consider `O=P1(N(CCCl)CCCl)NCCCO1` (stereo not drawn), for which the growth inhibition is -1.28%.

Regarding `CC[C@@H](C(N)=O)N1CCCC1=O`, the growth inhibition was 1.34%.

For `CN1C(=O)CCS(=O)(=O)C1c1ccc(Cl)cc1` (stereo not drawn), the growth inhibition turned out to be 0.502%.

With `O=C(O)c1nn(Cc2ccc(Cl)cc2Cl)c2ccccc12`, the growth inhibition stood at 1.18%.

`CNC1CC(N)C(O)C(OC2OC(CO)C(O)C3OC4(OC(C(N)CO)C(O)C(O)C4O)OC23)C1O` (stereo not drawn): the growth inhibition was determined as 4.68%.

As for `CN(C)[C@@H]1C(=O)C(C(N)=O)=C(O)[C@@]2(O)C(=O)C3=C(O)c4c(O)cccc4[C@@](C)(O)[C@H]3[C@H](O)[C@@H]12`, the growth inhibition is 0.568% and -1.27%.

Turning to `O=c1[nH]c2ccccc2n1CCCN1CCC(n2c(=O)[nH]c3cc(Cl)ccc32)CC1`, the growth inhibition was determined as 1.24%.

Turning to `CN1C(=O)COc2c(C(=O)NC3CN4CCC3CC4)cc(Cl)cc21` (stereo not drawn), the growth inhibition was determined as 2.11%.

A further assay deals with DIPGX37 (H3.3 K27M diffuse intrinsic pontine glioma line). The description is as above. To be noted: 33 µM. The gist of the method: as §1
Consider `C#C[C@]1(O)C=C[C@H]2[C@@H]3CCC4=CC(=O)CC[C@@H]4[C@H]3CC[C@@]21CC`, for which the growth inhibition amounted to 0.668%.

For `NCC(O)c1ccc(O)cc1` (stereo not drawn), the growth inhibition amounted to 1.17%.

As for `COc1ccc(OC)c(C(O)C(C)N)c1` (stereo not drawn), the growth inhibition was 2.94%.

In the case of `CC(C)c1c(CN(C)C(C)Cc2ccccc2)n(C)n(-c2ccccc2)c1=O` (stereo not drawn), the growth inhibition worked out at 0.985%.

Consider `Cc1cccc(C)c1NC1=NCCCS1`, for which the growth inhibition was -1.28%.

Turning to `CN(C)C1C(=O)C(C(N)=O)=C(O)C2(O)C(=O)C3=C(O)c4c(O)cccc4C(C)(O)C3CC12` (stereo not drawn), the growth inhibition was -2.75%.

As for `Nc1nc(N)nc(NC2CC2)n1`, the growth inhibition stood at 3.68%.

Take `C=CC[C@]1(O)CC[C@H]2[C@@H]3CCC4=CC(=O)CCC4=C3C=C[C@@]21C`: the growth inhibition stood at 1.67%.

Regarding `COc1ccc(C(=O)N2CCCC2=O)cc1`, the growth inhibition amounted to 0.424%.

For `N[C@@H]1C[C@H]1c1ccccc1.N[C@H]1C[C@@H]1c1ccccc1`, the growth inhibition was determined as 3.63%.

For the molecule `Cn1c(CCCC(=O)O)nc2cc(N(CCCl)CCCl)ccc21`, the growth inhibition was 2.76%.

Turning to `C[C@]12CC[C@H](O)CC1=CC[C@@H]1[C@@H]2CC[C@]2(C)C(=O)CC[C@@H]12`, the growth inhibition was 1.45%.

As for `C[C@@H]1O[C@@H](O[C@H]2C[C@@H](O)[C@]3(CO)[C@H]4[C@H](O)C[C@]5(C)[C@@H](C6=CC(=O)OC6)CC[C@]5(O)[C@@H]4CC[C@]3(O)C2)[C@H](O)[C@H](O)[C@H]1O`, the growth inhibition was found to be 21.1%.

As to `CCC1=C[C@H]2CN3CCc4c([nH]c5ccccc45)[C@](C(=O)OC)(C2)[C@H]13`, the growth inhibition was -1.56%.

As to `C[C@]12CC[C@H]3[C@@H](CC[C@@]45O[C@@H]4C(O)=C(C#N)C[C@]35C)[C@@H]1CC[C@@H]2O`, the growth inhibition is -2.98%.

Consider `CCCCCCCCCCCCCCCC[n+]1ccccc1`, for which the growth inhibition amounted to 58.4%.

As for `CC(NC(C)(C)C)C(=O)c1cccc(Cl)c1` (stereo not drawn), the growth inhibition was -0.598%.

Regarding `C=CCN.ClCC1CO1` (stereo not drawn), the growth inhibition was -1.75%.

Consider `CC(O)(CS(=O)(=O)c1ccc(F)cc1)C(=O)Nc1ccc(C#N)c(C(F)(F)F)c1` (stereo not drawn), for which the growth inhibition was -1.44%.

As to `C[C@]12CCC(=O)C=C1C=C[C@@H]1[C@@H]2CC[C@@]2(C)[C@H]1CC[C@@]2(O)CCC(=O)O`, the growth inhibition was -0.641%.

For `Cc1c(N)nc(C(CC(N)=O)NCC(N)C(N)=O)nc1C(=O)NC(C(=O)NC(C)C(O)C(C)C(=O)NC(C(=O)NCCc1nc(-c2nc(C(=O)NCCC[S+](C)C)cs2)cs1)C(C)O)C(O[C@@H]1O[C@@H](CO)[C@@H](O)[C@H](O)[C@@H]1O[C@H]1O[C@H](CO)[C@@H](O)[C@H](OC(N)=O)[C@@H]1O)c1cnc[nH]1` (stereo partly drawn), the growth inhibition came out at 5.42%.

For `CC(=O)OC1CN2CCC1CC2` (stereo not drawn), the growth inhibition turned out to be 1.16%.

Regarding `COc1cc2c(cc1OC)[C@@]13CCN4CC5=CCO[C@H]6CC(=O)N2[C@H]1[C@H]6[C@H]5C[C@H]43`, the growth inhibition is 0.569%.

On to `C/C=C(\C)C(=O)N[C@@H](c1ccccc1)[C@@H](O)C(=O)O[C@H]1C[C@@]2(O)[C@@H](OC(=O)c3ccccc3)[C@@H]3[C@]4(OC(C)=O)CO[C@@H]4C[C@H](O)[C@@]3(C)C(=O)[C@H](OC(C)=O)C(=C1C)C2(C)C`, for which the growth inhibition turned out to be 8.35%.

As for `CN1[C@@H]2C[C@@H](OC(=O)[C@H](CO)c3ccccc3)C[C@H]1[C@@H]1O[C@@H]12`, the growth inhibition is -2%.

For the molecule `CC(C)NCC(O)c1ccccc1Cl` (stereo not drawn), the growth inhibition was -1.04%.

With `CC[C@@]1(O)C(=O)OCc2c1cc1n(c2=O)Cc2cc3ccccc3nc2-1`, the growth inhibition is -1.33%.

For the molecule `CN(C)C(=O)Oc1ccc[n+](C)c1`, the growth inhibition was -1.26%.

With `CCN(C)C(=O)Oc1cccc([C@H](C)N(C)C)c1`, the growth inhibition was -0.495%.

For `C#C[C@]1(O)CC[C@H]2[C@@H]3CCC4=CC(=O)CC[C@]4(C)[C@H]3CC[C@@]21C`, the growth inhibition amounted to 2.06%.

For the molecule `OC(c1ccccc1)(c1ccccc1)C1CCNCC1`, the growth inhibition is -0.7%.

For `O=P1(N(CCCl)CCCl)NCCCO1` (stereo not drawn), the growth inhibition is -0.973%.

As to `CC[C@@H](C(N)=O)N1CCCC1=O`, the growth inhibition was -1.57%.

As to `CN1C(=O)CCS(=O)(=O)C1c1ccc(Cl)cc1` (stereo not drawn), the growth inhibition was 0.814%.

Take `O=C(O)c1nn(Cc2ccc(Cl)cc2Cl)c2ccccc12`: the growth inhibition is 2.18%.

Consider `CNC1CC(N)C(O)C(OC2OC(CO)C(O)C3OC4(OC(C(N)CO)C(O)C(O)C4O)OC23)C1O` (stereo not drawn), for which the growth inhibition worked out at 1.71%.

On to `CN(C)[C@@H]1C(=O)C(C(N)=O)=C(O)[C@@]2(O)C(=O)C3=C(O)c4c(O)cccc4[C@@](C)(O)[C@H]3[C@H](O)[C@@H]12`, for which the growth inhibition was 1.33% and -2.42%.

For `O=c1[nH]c2ccccc2n1CCCN1CCC(n2c(=O)[nH]c3cc(Cl)ccc32)CC1`, the growth inhibition was -0.863%.

On to `CN1C(=O)COc2c(C(=O)NC3CN4CCC3CC4)cc(Cl)cc21` (stereo not drawn), for which the growth inhibition was 3.22%.
